{
  "source": "PubChem BioAssay (NCATS)",
  "note": "Records with an inconclusive call do not appear. Values without a mark were called inactive. Active and inactive are the calls of the source. The call rests on the fitted dose curve; in most records, active means well fitted inhibition curve with a large enough effect; inconclusive means small, poorly fitted or top-dose-only effect; inactive means no such curve, though single readings can be large or run the other way. On the % scale 0 is the no-effect control and ±100 the full control effect; potency means the concentration at half of the fitted maximal effect.",
  "data": [
    {"biological_target": "Nuclear receptor ROR-gamma (Homo sapiens) (UniProt P51449)", "sequence (P51449 whole entry, looked up)": "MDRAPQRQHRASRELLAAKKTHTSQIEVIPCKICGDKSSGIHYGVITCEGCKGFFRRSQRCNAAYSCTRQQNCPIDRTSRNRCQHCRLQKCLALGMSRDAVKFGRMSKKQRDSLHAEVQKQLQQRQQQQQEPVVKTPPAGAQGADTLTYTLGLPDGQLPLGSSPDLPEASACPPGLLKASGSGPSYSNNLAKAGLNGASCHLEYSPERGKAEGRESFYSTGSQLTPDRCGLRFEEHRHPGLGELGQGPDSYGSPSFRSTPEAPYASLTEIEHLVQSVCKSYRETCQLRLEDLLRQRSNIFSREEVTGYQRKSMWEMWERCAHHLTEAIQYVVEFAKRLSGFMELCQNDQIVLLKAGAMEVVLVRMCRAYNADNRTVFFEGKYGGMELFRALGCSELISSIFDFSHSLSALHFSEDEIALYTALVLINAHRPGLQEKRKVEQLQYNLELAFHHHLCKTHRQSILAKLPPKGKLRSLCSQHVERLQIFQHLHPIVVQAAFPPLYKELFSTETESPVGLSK", "experiment": "qHTS assay for small molecule antagonists of the retinoid-related orphan receptor gamma (ROR-gamma) signaling pathway (AID 651802); further: nearly all actives have a fitted effect of over 60% in size", "conditions": "ROR-gamma antagonist cell reporter assay; series mostly up to 92.2 µM; activity change, negative = inhibition: at the top concentration", "source_text": "National Center for Advancing Translational Sciences [NCATS]\nNIH Chemical Genomics Center [NCGC]\nNational Institutes of Environmental Health Sciences [NIEHS]\nNational Toxicology Program [NTP]\nNuclear steroid hormone receptors are involved in many biological processes including inflammatory responses, cell proliferation, and apoptosis. Environmental factors or compounds disrupting these nuclear receptor pathways and gene expression may promote susceptibility to immunotoxicants and autoimmune diseases. One important group of these expression factors are the retinoid-related orphan receptors. To assess compounds that may interfere with the retinoid-related orphan receptor gamma (ROR-gamma) transcription factor, a cell-based luciferase assay was used.\nThe CHO cell-based assay utilizes a TET-inducible ROR expression factor and ROR response element-LUC reporter gene. Reporter activity was induced using doxycycline and measured after 16hr incubation. Luminescence was read using Viewlux (PerkinElmer), where a decrease in reporter activity would show a decrease in luminescence.\n1,000 cells in 4 uL/well were dispensed into white wall/solid bottom 1536-well plates using a Multidrop Combi (Thermo Scientific) dispenser. Following transfer of 23 nL compound or DMSO vehicle by a pin tool, the plates were treated with 1 ul doxycycline to induce reporter gene activity. After 16hr incubation at 37C and 5% CO2, 5uL one-glo (promega) was added to each plate and following 30 min incubation at room temperature, luminescence was quantified on a ViewLux (PerkinElmer) plate reader.", "units": {"activity change, negative = inhibition": "%"}, "values": [
      {"smiles": "CN(C)N=O", "activity change, negative = inhibition": 23.9},
      {"smiles": "CN=C=O", "activity change, negative = inhibition": 8.22},
      {"smiles": "C/C=C/CC#N", "activity change, negative = inhibition": 6.01},
      {"smiles": "O=[N+]([O-])c1ccc(O)c([N+](=O)[O-])c1", "Potency": "6.68 µM (active)"},
      {"smiles": "C[N+](=O)[O-]", "activity change, negative = inhibition": -3.65},
      {"smiles": "CCCCC(=O)Cl", "activity change, negative = inhibition": 2.02},
      {"smiles": "OCC(Cl)CCl", "note": "(stereo not given)", "activity change, negative = inhibition": 7.79},
      {"smiles": "O=C(O)C(Cl)(Cl)Br", "activity change, negative = inhibition": 3.22},
      {"smiles": "CCCCCc1cc(O)cc(O)c1", "activity change, negative = inhibition": 4.54},
      {"smiles": "O=C(Cc1ccccc1)OCc1ccccc1", "activity change, negative = inhibition": -4.19},
      {"smiles": "C=CC#N", "activity change, negative = inhibition": 8.57},
      {"smiles": "CC(C)OC(=O)Cc1ccccc1", "activity change, negative = inhibition": 5.92},
      {"smiles": "c1ccc2c(c1)CCNC2", "activity change, negative = inhibition": 28.5},
      {"smiles": "CCC#N", "activity change, negative = inhibition": 6.77},
      {"smiles": "Cl/C=C/Cl", "activity change, negative = inhibition": 19.7},
      {"smiles": "ClCC(Cl)CCl", "activity change, negative = inhibition": -0.495},
      {"smiles": "COC(=O)Nc1nc2ccccc2[nH]1", "activity change, negative = inhibition": -5.27},
      {"smiles": "Nc1ccc(Cl)c(Cl)c1", "activity change, negative = inhibition": 7.97},
      {"smiles": "O=Cc1ccc2c(c1)OCO2", "activity change, negative = inhibition": -7.43},
      {"smiles": "CN(C)C(=O)Cl", "activity change, negative = inhibition": 2.67},
      {"smiles": "CCCCOC(=O)c1ccccc1N", "activity change, negative = inhibition": -10.3},
      {"smiles": "CCCBr", "activity change, negative = inhibition": 15.5},
      {"smiles": "C=CC(=O)OCC(C)C", "activity change, negative = inhibition": 5.17},
      {"smiles": "Nc1cc(Cl)ccc1Cl", "activity change, negative = inhibition": 15.1},
      {"smiles": "Oc1cc(Cl)c(Cl)c(Cl)c1Cl", "Potency": "23.7 µM (active)"},
      {"smiles": "CCOC(=O)C1OC1(C)c1ccccc1", "note": "(stereo not given)", "activity change, negative = inhibition": 0.0374},
      {"smiles": "O=C(Cl)c1ccccc1F", "activity change, negative = inhibition": 33.9},
      {"smiles": "c1ccc(OCC2CO2)cc1", "note": "(stereo not given)", "activity change, negative = inhibition": 0.508},
      {"smiles": "C=CCCl", "activity change, negative = inhibition": 30.1},
      {"smiles": "Nc1ccc(Cc2ccc(N)cc2)cc1", "activity change, negative = inhibition": 20},
      {"smiles": "CC(C)[N+](=O)[O-]", "activity change, negative = inhibition": 38.3},
      {"smiles": "O=Cc1ccc(Cl)cc1Cl", "activity change, negative = inhibition": -9.15},
      {"smiles": "Cc1cc(C)cc(OP(=O)(Oc2cc(C)cc(C)c2)Oc2cc(C)cc(C)c2)c1", "Potency": "26.6 µM (active)"},
      {"smiles": "C=CCOCC1CO1", "note": "(stereo not given)", "activity change, negative = inhibition": 5.04},
      {"smiles": "ClC(Cl)c1ccccc1", "activity change, negative = inhibition": 6.82},
      {"smiles": "O=[N+]([O-])CCO", "activity change, negative = inhibition": 6.01},
      {"smiles": "CCSC(=O)N1CCCCCC1", "activity change, negative = inhibition": -17.9},
      {"smiles": "O=[N+]([O-])c1c(Cl)c(Cl)c(Cl)c(Cl)c1Cl", "activity change, negative = inhibition": -22.7},
      {"smiles": "CCN(N=O)C(N)=O", "activity change, negative = inhibition": -12.8},
      {"smiles": "Nc1cccc2ccccc12", "activity change, negative = inhibition": -20.4}
    ]}
  ]
}
